Compound activity (PubChem)
Sampled rows, rich in hits. Any-hit rate of the full collection: about 0.61%.
BioA inh-1 = M. tuberculosis BioA enzyme inhibitors, primary screen, biochemical, plate reader, single point, HTS | 0.096% of 360,000 active | purified M. tuberculosis BioA enzyme | inhibition, % at 9.99 µM | AID 602481, 2012 | 7,8-diaminopelargonic acid synthase BioA (Mycobacterium tuberculosis); in the data active = inhibition above about 40%; inconclusive = no clear call, values can overlap the other calls
FadD28 FP inh = inhibitors of FadD28 bisubstrate probe binding, primary screen, biochemical, fluorescence polarization, single point | Mycobacterium tuberculosis FadD28 fatty-acid-AMP ligase | inhibition, % at 12.5 µM | 0.22% of 360,000 active; in the data active = inhibition above about 8.5%, passing the limit was not always enough; inconclusive = no clear call, values can overlap the other calls
BH1578 lux ind = inducers of Vibrio cholerae quorum light production without autoinducers, primary screen, BH1578 luxS cqsA deficient, single point; AID 588436, 2011; 0.16% of 350,000 active; activation, % at 18.7 µM; V. cholerae BH1578 lux reporter, luminescence, 6 h; in the data active = activation mostly above about 9.7%, no sharp cut-off; inconclusive = no clear call, values can overlap the other calls; inactive = mostly below about 3.7%
Y pestis TopoI = Yersinia pestis topoisomerase I inhibitors, primary screen, biochemical, cleavage product accumulation, plate reader, single point | DNA topoisomerase I (Yersinia pestis CO92) | Y. pestis Topo-I cleavage product accumulation | activity, % at 10 µM | 0.064% of 360,000 active; in the data active = activity above about 50%, passing the limit was not always enough; inconclusive = no clear call, values can overlap the other calls
TcdB inh = TcdB glycohydrolase inhibitors, primary screen, biochemical, single point, plate reader; AID 652162, 2013; 0.24% of 350,000 active; TcdB glycohydrolase enzymatic assay; inhibition, % at 9.99 µM; in the data active = inhibition above about 10%
Target sequence (P18177 whole entry, looked up): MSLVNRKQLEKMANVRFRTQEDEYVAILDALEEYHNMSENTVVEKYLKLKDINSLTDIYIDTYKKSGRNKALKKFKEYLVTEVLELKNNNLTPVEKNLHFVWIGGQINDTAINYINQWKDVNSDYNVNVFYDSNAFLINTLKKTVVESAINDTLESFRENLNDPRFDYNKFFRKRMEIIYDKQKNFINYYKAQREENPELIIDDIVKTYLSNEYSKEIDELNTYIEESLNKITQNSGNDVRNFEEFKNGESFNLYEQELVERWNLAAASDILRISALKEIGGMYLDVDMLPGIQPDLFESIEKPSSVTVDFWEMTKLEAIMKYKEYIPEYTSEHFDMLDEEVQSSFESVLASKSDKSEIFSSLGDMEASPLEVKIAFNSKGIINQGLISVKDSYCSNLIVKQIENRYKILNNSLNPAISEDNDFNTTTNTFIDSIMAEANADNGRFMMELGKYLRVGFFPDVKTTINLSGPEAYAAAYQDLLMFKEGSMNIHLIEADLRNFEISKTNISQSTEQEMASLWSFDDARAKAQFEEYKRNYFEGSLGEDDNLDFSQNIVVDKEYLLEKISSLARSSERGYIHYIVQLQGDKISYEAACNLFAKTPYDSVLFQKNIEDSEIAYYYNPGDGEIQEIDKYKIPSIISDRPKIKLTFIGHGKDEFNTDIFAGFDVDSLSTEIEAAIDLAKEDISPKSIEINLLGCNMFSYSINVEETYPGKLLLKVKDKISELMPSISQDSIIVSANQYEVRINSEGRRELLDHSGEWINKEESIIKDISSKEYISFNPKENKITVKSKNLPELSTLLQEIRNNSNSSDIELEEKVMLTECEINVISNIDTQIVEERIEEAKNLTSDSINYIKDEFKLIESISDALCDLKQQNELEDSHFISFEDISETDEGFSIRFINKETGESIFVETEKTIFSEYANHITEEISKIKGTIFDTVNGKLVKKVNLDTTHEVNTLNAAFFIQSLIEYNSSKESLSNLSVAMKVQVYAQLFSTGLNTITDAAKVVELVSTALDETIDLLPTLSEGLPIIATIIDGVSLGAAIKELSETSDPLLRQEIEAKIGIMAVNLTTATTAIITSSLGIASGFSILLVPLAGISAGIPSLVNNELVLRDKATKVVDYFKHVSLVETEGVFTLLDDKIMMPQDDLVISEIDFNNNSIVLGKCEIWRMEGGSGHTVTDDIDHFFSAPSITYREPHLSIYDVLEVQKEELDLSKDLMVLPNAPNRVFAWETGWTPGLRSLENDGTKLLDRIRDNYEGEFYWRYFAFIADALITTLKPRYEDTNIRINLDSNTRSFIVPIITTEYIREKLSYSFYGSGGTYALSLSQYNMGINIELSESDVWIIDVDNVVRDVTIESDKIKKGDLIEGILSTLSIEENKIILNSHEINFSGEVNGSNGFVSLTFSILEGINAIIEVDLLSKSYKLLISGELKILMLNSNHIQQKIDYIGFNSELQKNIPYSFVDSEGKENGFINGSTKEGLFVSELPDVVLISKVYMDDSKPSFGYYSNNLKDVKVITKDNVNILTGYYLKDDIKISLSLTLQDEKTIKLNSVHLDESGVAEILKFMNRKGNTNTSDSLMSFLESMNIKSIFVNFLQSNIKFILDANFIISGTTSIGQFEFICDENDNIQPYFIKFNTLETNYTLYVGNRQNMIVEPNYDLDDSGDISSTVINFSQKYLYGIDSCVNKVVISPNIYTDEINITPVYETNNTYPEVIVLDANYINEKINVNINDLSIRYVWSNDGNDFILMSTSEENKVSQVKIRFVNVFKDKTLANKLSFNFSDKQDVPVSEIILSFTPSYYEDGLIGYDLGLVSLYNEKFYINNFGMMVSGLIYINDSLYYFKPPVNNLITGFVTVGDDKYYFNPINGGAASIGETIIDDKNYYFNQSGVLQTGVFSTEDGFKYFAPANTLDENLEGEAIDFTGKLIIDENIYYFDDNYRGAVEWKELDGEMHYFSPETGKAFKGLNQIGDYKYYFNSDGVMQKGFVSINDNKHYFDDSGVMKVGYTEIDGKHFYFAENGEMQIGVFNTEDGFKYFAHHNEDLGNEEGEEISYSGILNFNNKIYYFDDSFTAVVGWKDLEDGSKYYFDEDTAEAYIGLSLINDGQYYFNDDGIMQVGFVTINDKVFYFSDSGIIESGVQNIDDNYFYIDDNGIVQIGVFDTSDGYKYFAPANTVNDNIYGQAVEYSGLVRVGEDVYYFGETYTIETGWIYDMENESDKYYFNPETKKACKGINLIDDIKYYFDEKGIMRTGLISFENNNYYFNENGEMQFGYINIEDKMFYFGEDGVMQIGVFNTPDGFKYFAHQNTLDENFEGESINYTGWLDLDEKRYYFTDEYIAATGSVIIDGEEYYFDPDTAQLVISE
BioA inh-2 = Mtb BioA enzyme inhibitors, dose response, biochemical, plate reader, cherry-pick samples, set 03; shares compounds with BioA inh-1; max activity, %; purified BioA enzyme; AID 651679, 2012; 310 tested, under 10 active;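 also: top concentration of the dilution series was 10 µM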
HepG2 tox 2 = cytotoxicity in HepG2 cells, dose response, cytotoxicity control, cell-based, plate reader, cherry-pick, two tests; max activity, %; shares compounds with BioA inh-1; 310 tested, under 10 active
3T3 cytotox 5 = cytotoxicity in NIH3T3 fibroblasts, dose response, cytotoxicity control, cell-based, plate reader, cherry-pick, two tests | shares compounds with BioA inh-1 | activity change, negative = cytotoxicity, % at 26 µM | 310 tested, under 10 active | AID 651900, 2012
Numbers without * were called inactive; i = inactive; ? = inconclusive; . = no result shown. Unless noted, no rule for the calls is given here.

SMILES	BioA inh-1	FadD28 FP inh	BH1578 lux ind	Y pestis TopoI	TcdB inh	BioA inh-2	HepG2 tox 2	3T3 cytotox 5
O=C(N/N=C/c1ccncc1)NC12CC3CC(CC(C3)C1)C2	2	-3	i	-1	2	.	.	.
Cc1cc(NC(=O)CN(C)S(=O)(=O)c2cnc[nH]2)ccc1Br	42*	-1	1	8	0	3	5	-4
CC(C)(C)NC(=O)c1cccc(NC(=O)c2ccc3c(c2)C(=O)N(C(C)(C)C)C3=O)c1	0	-1	i	7	0	.	.	.
C=CCn1c(COc2ccccc2F)nnc1SCCN1C(=O)c2ccccc2C1=O	44*	-5	i	20	.	-7	12	0
CC(=O)c1ccc(NC(=O)C2CC(=O)N(Cc3ccccc3)C2)cc1 (stereo not given)	74*	-2	0	0	.	-8	4	-13
O=C(Nc1ccc(F)cc1)NC1CCN(Cc2nnnn2Cc2ccco2)CC1	74*	-4	i	-1	.	6	?	0
COc1ccc(Cc2c(-c3ccc(OC)c(OC)c3)nc3c(C)cc(Br)cn23)c(C)c1	69*	-4	.	.	0	-8	-7	-2
COc1cc(C(=O)Nc2cccnc2)cc(OC)c1OC	80*	1	-1	5	2	-9	-14	-10
COc1cc(/C=C/C(=O)Nc2cccnc2)cc(OC)c1OC	50*	-5	0	3	2	-4	-7	-3
O=C(CSc1nc2cc(C(=O)O)ccc2c(=O)n1-c1ccc(F)cc1)Nc1ccc(F)c(F)c1F	81*	-1	-8	-4	0	-9	-8	-12
Cc1ccc(S(=O)(=O)N2CCC(C(=O)OCc3ccccc3)CC2)cc1C	-1	-1	-2	35	2	.	.	.
COc1ccc(NC(=O)c2ccc(-n3cncn3)c([N+](=O)[O-])c2)cc1OC	66*	-1	-2	1	2	-3	6	-2
O=C(Nc1ccc(F)c(F)c1)c1ccc(-n2cncn2)c([N+](=O)[O-])c1	79*	-1	-1	-5	8	2	-5	2
CCCN1C(=O)COc2ccc(C(=O)c3ccccc3C(=O)O)cc21	.	0	i	15	0	.	.	.
Cc1cccc(C2c3[nH]c4ccccc4c3CCN2C(=O)CN2CCOC2=O)n1 (stereo not given)	52*	0	i	12	1	-3	-11	3
Cc1cccc(-c2nnc(SCC#N)n2-c2ccccc2)c1	44*	-1	i	2	.	-6	-6	-5
N#Cc1ccc(-c2ccc3c(c2)[C@@H]2[C@@H](CCN2C(=O)c2ccc(F)cc2)[C@@H](CO)N3)cc1	40*	.	.	.	.	5	i	-6
O=C(N[C@@H]1CC[C@H](CCn2cc(-c3cccnc3)nn2)O[C@@H]1CO)c1ccccc1F	60*	.	.	.	0	5	i	7
O=C(NC[C@H]1[C@@H](c2ccccc2)[C@@H](CO)N1CC1CCCC1)c1cccnc1	3	.	.	.	.	.	.	.
COc1ccc(S(=O)(=O)N(C)C[C@H]2Oc3ccc(NS(=O)(=O)c4ccccc4)cc3C(=O)N([C@H](C)CO)C[C@H]2C)cc1	-2	.	.	.	.	.	.	.
CN1C[C@@H]2[C@H](c3ccccc31)[C@@H](CO)N2C(=O)Nc1ccccc1Cl	-2	.	.	.	0	.	.	.
CO[C@H]1CN(C)C(=O)c2cc(NS(=O)(=O)c3cn(C)cn3)ccc2OC[C@H](C)N(C)C[C@H]1C	-1	.	.	.	.	.	.	.
COc1ccc(Cc2c(-c3ccc(OC)c(OC)c3)nc3ccc(C)cn23)c(C)c1	79*	-8	.	.	2	4	-3	-1
O=C(N[C@H]1CC[C@@H](CCn2cc(-c3cccnc3)nn2)O[C@@H]1CO)c1ccccc1F	55*	.	.	.	1	8	i	7
O=C(C[C@H]1C=C[C@@H](NC(=O)c2ccccc2)[C@@H](CO)O1)NCc1ccc(Oc2ccccc2)cc1	.	.	.	.	0	.	.	.
SMILES	BioA inh-1	FadD28 FP inh	BH1578 lux ind	Y pestis TopoI	TcdB inh	BioA inh-2	HepG2 tox 2	3T3 cytotox 5
O=C(c1ccc2c(c1)OCO2)N1CC[C@@H]2[C@H](CO)Nc3ccc(-c4ccc(F)cc4)cc3[C@@H]21	90*	.	.	.	1	-7	i	-13
COc1ccccc1CNC(=O)CCCn1nc(C)n2ccnc2c1=O	-2	-3	1	2	1	.	.	.
CCc1cccc2c(C(=O)COC(=O)c3nccnc3N)c[nH]c12	-1	3	-2	-18	2	.	.	.
CCOC(=O)C1CCN(C(=O)Nc2ccc3snnc3c2)CC1	72*	-1	1	5	3	-7	-12	4
C[C@@H]1CN([C@@H](C)CO)C(=O)c2cc(NC(=O)Nc3cccc4ccccc34)ccc2O[C@H]1CN(C)Cc1ccncc1	0	.	.	.	1	.	.	.
Fc1ccc(-c2ccc3c(c2)C2CC3CCN2)cc1 (stereo not given)	66*	-2	-1	-3	1	-5	16	-2
COC(=O)C1=C(C)Nc2sc(C(N)=O)c(N)c2C1c1ccncc1 (stereo not given)	76*	1	0	-2	-2	-8	-16	4
Cc1cccc(-c2ccc3c(c2)C2CC3CCN2)c1 (stereo not given)	56*	0	-1	8	2	-11	-9	-8
C[C@H](CO)N1C[C@H](C)[C@H](CN(C)C(=O)NC2CCCCC2)Oc2ccc(NC(=O)CCCN(C)C)cc2C1=O	1	.	.	.	1	.	.	.
Cc1ccc(NC(=O)C(C)N2C(=O)C3CC=C(Cl)CC3C2=O)cc1 (stereo not given)	-1	-4	-1	-5	.	.	.	.
O=C(Nc1ccccc1Oc1ccccc1)c1cnccn1	0	2	-1	10	.	.	.	.
O=C(CCc1nc2ccccc2[nH]1)Nc1ccccc1	0	0	i	2	.	.	.	.
O=C(CSc1nc2ccccc2c(=O)n1-c1ccc(F)cc1)Nc1ccc(C(=O)O)cc1	0	-2	i	-3	-2	.	.	.
NS(=O)(=O)c1cccc(NC(=S)NCc2ccc3c(c2)OCO3)c1	0	1	0	8	2	.	.	.
CO[C@H]1CN(C)C(=O)c2cc(NC(=O)C3CCOCC3)ccc2OC[C@@H](C)N(Cc2cccnc2)C[C@H]1C	1	.	.	.	.	.	.	.
Cc1cc2nc(-c3ccc(SCC(=O)Nc4ccc(S(=O)(=O)N5CCCC5)cc4)nc3)[nH]c2cc1C	-2	-1	0	9	.	.	.	.
